# Assay results as given in the supplement of paper PMC8728848.
# About 410 targets per protein were measured; listed, in parts, are those with the strongest signals and a random draw of the rest.
# B1: Tap1 (Sordaria macrospora), Q50IV4 (protein)
# chain: MSHHHHHHHHYTLHLRLINDTSDTLTLVEQTSWWGKNTIWSQVRSTGVHVLSMAASGSSGMLRFQTSKGDFFAVAVGVHNYKRWCDVLVDTADEAPLTKLHPKYYDDKDAKYQALWAQASEFEAKSKSGKTVRIKFYQADGNVLRATVEYL
# B2: CLEC9a (Mus musculus), Q8BRU4 (protein)
# chain: MHAEEIYTSLQWDIPTSEASQKCQSPSKCSGAWCVVTMISCVVCMGLLATSIFLGIKFFQVSSLVLEQQERLIQQDTALVNLTQWQRKYTLEYCQALLQRSLHSGSDCSPCPHNWIQNGKSCYYVFERWEMWNISKKSCLKEGASLFQIDSKEEMEFISSIGKLKGGNKYWVGVFQDGISGSWFWEDGSSPLSDLLPAERQRSAGQICGYLKDSTLISDKCDSWKYFICEKKAFGSCI
# Experiments:
# Assay in all cases: glycan array binding signal (z-score within array); higher = stronger binding
# Conditions in all cases: glycan notation: IUPAC condensed, linker removed
# [1] = target: Neu5Ac(a2-3)Gal(b1-4)[Fuc(a1-3)]GlcNAc(b1-3)Gal(b1-4)GlcNAc
# Procedure, shortened: (§1)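 Glycan array data came from 3228 arrays in the Consortium for Functional Glycomics database, and only arrays with an available protein sequence were kept. Glycan names were put into IUPAC-condensed notation, and columns mapping to the same glycan were averaged. The binding signal is a within-array Z-score, averaged across arrays of one protein sequence run at different concentrations or buffers and across linkers. A negative Z-score can be read as non-binding.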
# [2] = target: Neu5Ac(a2-3)GalNAc(b1-4)GlcNAc
# Procedure, shortened: as §1
# [3] = target: Neu5Ac(a2-6)Gal(b1-4)GlcNAc(b1-3)Gal(b1-4)[Fuc(a1-3)]GlcNAc(b1-3)Gal(b1-4)[Fuc(a1-3)]GlcNAc
# Procedure, shortened: as §1
# [4] = target: Neu5Gc(a2-3)Gal(b1-3)[Fuc(a1-4)]GlcNAc
# Procedure, shortened: as §1
# [5] = target: Fuc(a1-2)Gal(b1-3)GalNAc
# Procedure, shortened: as §1
# [6] = target: Fuc(a1-2)Gal(b1-4)Glc6S
# Procedure, shortened: as §1
# [7] = target: Fuc(a1-2)Gal(b1-4)[Fuc(a1-3)]GlcNAc(b1-2)Man(a1-3)[Fuc(a1-2)Gal(b1-4)[Fuc(a1-3)]GlcNAc(b1-2)Man(a1-6)]Man(b1-4)GlcNAc(b1-4)GlcNAc
# Procedure, shortened: as §1
# [8] = target: Fuc(a1-2)[Gal(a1-3)]Gal(b1-3)GlcNAc(b1-2)Man(a1-3)[Fuc(a1-2)[Gal(a1-3)]Gal(b1-3)GlcNAc(b1-2)Man(a1-6)]Man(b1-4)GlcNAc(b1-4)GlcNAc
# Procedure, shortened: as §1
# [9] = target: Fuc(a1-2)[Gal(a1-3)]Gal(b1-4)Glc
# Procedure, shortened: as §1
# [10] = target: Gal(a1-3)Gal
# Procedure, shortened: as §1
# [11] = target: Gal(a1-4)Gal(b1-3)GlcNAc(b1-2)Man(a1-3)[Gal(a1-4)Gal(b1-3)GlcNAc(b1-2)Man(a1-6)]Man(b1-4)GlcNAc(b1-4)GlcNAc
# Procedure, shortened: as §1
# [12] = target: Gal(b1-3)GalNAc
# Procedure, shortened: as §1
# [13] = target: Gal(b1-3)GlcNAc(b1-2)Man(a1-3)[Gal(b1-3)GlcNAc(b1-2)Man(a1-6)]Man(b1-4)GlcNAc(b1-4)GlcNAc
# Procedure, shortened: as §1
# [14] = target: Gal(b1-3)GlcNAc(b1-3)Gal(b1-4)GlcNAc
# Procedure, shortened: as §1
# [15] = target: Gal(b1-3)[Neu5Ac(b2-6)]GalNAc
# Procedure, shortened: as §1
# [16] = target: Gal(b1-4)Glc
# Procedure, shortened: as §1
# [17] = target: Gal(b1-4)GlcNAc(b1-3)[Gal(b1-4)GlcNAc(b1-6)]Gal(b1-4)GlcNAc
# Procedure, shortened: as §1
# [18] = target: Gal(b1-4)GlcNAc(b1-3)[Gal(b1-4)GlcNAc(b1-6)]GalNAc
# Procedure, shortened: as §1
# [19] = target: Gal4S(b1-4)GlcNAc
# Procedure, shortened: as §1
# [20] = target: Gal4S6S(b1-4)GlcNAc
# Procedure, shortened: as §1
# [21] = target: GalNAc(b1-3)Gal
# Procedure, shortened: as §1
# [22] = target: Glc(a1-6)Glc(a1-6)Glc
# Procedure, shortened: as §1
# [23] = target: Glc(b1-6)Glc
# Procedure, shortened: as §1
# [24] = target: GlcNAc(a1-4)Gal(b1-4)GlcNAc(b1-3)Gal(b1-4)[Fuc(a1-3)]GlcNAc(b1-3)Gal(b1-4)[Fuc(a1-3)]GlcNAc
# Procedure, shortened: as §1
# [25] = target: GlcNAc(b1-2)[GlcNAc(b1-4)]Man(a1-3)[GlcNAc(b1-2)Man(a1-6)]Man(b1-4)GlcNAc(b1-4)GlcNAc
# Procedure, shortened: as §1
# [26] = target: GlcNAc(b1-3)[GlcNAc(b1-6)]Gal(b1-4)GlcNAc
# Procedure, shortened: as §1
# [27] = target: GlcNAc(b1-4)Gal(b1-4)GlcNAc
# Procedure, shortened: as §1
# [28] = target: GlcNAc(b1-4)GlcNAc(b1-4)GlcNAc
# Procedure, shortened: as §1
# [29] = target: Neu5Ac(a2-3)Gal(b1-3)[Fuc(a1-4)]GlcNAc
# Procedure, shortened: as §1
# [30] = target: Neu5Ac(a2-3)Gal(b1-4)GlcNAc(b1-2)Man(a1-3)[GlcNAc(b1-2)Man(b1-4)GlcNAc(b1-2)Man(a1-6)]Man(b1-4)GlcNAc(b1-4)GlcNAc
# Procedure, shortened: as §1
# [31] = target: Neu5Ac(a2-3)Gal(b1-4)GlcNAc(b1-6)[Neu5Ac(a2-3)Gal(b1-3)]GalNAc
# Procedure, shortened: as §1
# [32] = target: Neu5Ac(a2-3)Gal(b1-4)[Fuc(a1-3)]GlcNAc(b1-3)Gal
# Procedure, shortened: as §1
# [33] = target: Neu5Ac(a2-3)Gal(b1-4)[Fuc(a1-3)]GlcNAc(b1-6)[Neu5Ac(a2-3)Gal(b1-3)]GalNAc
# Procedure, shortened: as §1
# [34] = target: Neu5Ac(a2-3)Gal(b1-4)[Fuc(a1-3)]GlcNAc6S
# Procedure, shortened: as §1
# [35] = target: Neu5Ac(a2-3)GalNAc
# Procedure, shortened: as §1
# [36] = target: Neu5Ac(a2-6)Gal(b1-4)Glc
# Procedure, shortened: as §1
# [37] = target: Neu5Ac(a2-6)Gal(b1-4)GlcNAc(b1-2)Man(a1-3)[GlcNAc(b1-2)Man(a1-6)]Man(b1-4)GlcNAc(b1-4)GlcNAc
# Procedure, shortened: as §1
# [38] = target: Neu5Ac(a2-8)Neu5Ac(a2-3)[GalNAc(b1-4)]Gal(b1-4)Glc
# Procedure, shortened: as §1
# [39] = target: Neu5Ac(a2-8)Neu5Ac(a2-8)Neu5Ac(a2-8)Neu5Ac(a2-3)[GalNAc(b1-4)]Gal(b1-4)Glc
# Procedure, shortened: as §1
# [40] = target: Neu5Gc(a2-6)GalNAc
# Procedure, shortened: as §1
Binder,glycan array binding signal (z-score) [1],glycan array binding signal (z-score) [2],glycan array binding signal (z-score) [3],glycan array binding signal (z-score) [4],glycan array binding signal (z-score) [5],glycan array binding signal (z-score) [6],glycan array binding signal (z-score) [7],glycan array binding signal (z-score) [8],glycan array binding signal (z-score) [9],glycan array binding signal (z-score) [10],glycan array binding signal (z-score) [11],glycan array binding signal (z-score) [12],glycan array binding signal (z-score) [13],glycan array binding signal (z-score) [14],glycan array binding signal (z-score) [15],glycan array binding signal (z-score) [16],glycan array binding signal (z-score) [17],glycan array binding signal (z-score) [18],glycan array binding signal (z-score) [19],glycan array binding signal (z-score) [20],glycan array binding signal (z-score) [21],glycan array binding signal (z-score) [22],glycan array binding signal (z-score) [23],glycan array binding signal (z-score) [24],glycan array binding signal (z-score) [25],glycan array binding signal (z-score) [26],glycan array binding signal (z-score) [27],glycan array binding signal (z-score) [28],glycan array binding signal (z-score) [29],glycan array binding signal (z-score) [30],glycan array binding signal (z-score) [31],glycan array binding signal (z-score) [32],glycan array binding signal (z-score) [33],glycan array binding signal (z-score) [34],glycan array binding signal (z-score) [35],glycan array binding signal (z-score) [36],glycan array binding signal (z-score) [37],glycan array binding signal (z-score) [38],glycan array binding signal (z-score) [39],glycan array binding signal (z-score) [40]
B1,-0.144,-0.247,-0.176,-0.24,,,,,,,,,,,,,,,,,,,,,,,,,,,,,,,,,,,,
B2,,,,-0.987,0.078,0.626,2.21,3.03,1.11,1.37,3.35,-0.657,1.97,1.18,1.89,-0.825,0.779,1.87,1.88,-1.4,0.273,-0.171,0.001,0.915,4.01,-1.89,0.714,2.95,-0.871,2.01,-0.1,-1.7,1.35,-0.627,-1.07,0.132,-0.365,0.872,2.43,-0.83
